# Whole data set: some 2,900 compounds, median “NF-kB SEAP reporter activity, fold change vs agonist alone” near 0.99, cut for the highest 2% near 2.6. The list comes from a sample in which the highest values are over-represented; it also holds similar structures and randomly drawn compounds.
# Columns and labels:
# RAW-Dual [1] = assay: NF-kB SEAP reporter activity, fold change vs agonist alone; higher = enhanced NF-kB activity; conditions: library stock concentration (final ~1000-fold dilution): 10 mM
# Procedure, shortened: (§1)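 Library stock was pin-tooled at 50 nL into 384-well plates of RAW-Dual macrophages (50,000 cells/well, DMEM), followed 1 h later by a PRR agonist, and the cells were kept at 37 °C, 5% CO2. Supernatant collected after 20 hours was read for IRF by QuantiLuc luminescence and for NF-κB by QuantiBlue absorbance at 620 nm. Reporter activity is fold change over agonist-alone wells, and a well counted as cytotoxic when its IncuCyte confluency was below 70% of agonist controls in both mask sets.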
# RAW-Dual [2] = assay: NF-kB SEAP reporter activity, fold change vs agonist alone; cytotoxicity flag (confluency mask): not cytotoxic; higher = enhanced NF-kB activity
# Procedure, shortened: as §1
# RAW-Dual [3] = assay: NF-kB SEAP reporter activity, fold change vs agonist alone; cytotoxicity flag (confluency mask): cytotoxic (confluency <70% of control); higher = enhanced NF-kB activity
# Procedure, shortened: as §1
# [4] = cytotoxicity flag (confluency mask): not cytotoxic, agonist: Imiquimod (TLR7) […]
# [5] = cytotoxicity flag (confluency mask): not cytotoxic, agonist: MPLA (TLR4) […]
# [6] = agonist: ODN 1826 (TLR9) 0.5 ug/mL
# [7] = agonist: Pam2CSK4 (TLR2/6) 0.1 ug/mL
# [8] = agonist: Pam3CSK4 (TLR2/1) 0.1 ug/mL
smiles,measurement,setting,value
COc1cc2c(Oc3ccc(NC(=O)C4(C(=O)Nc5ccc(F)cc5)CC4)cc3F)ccnc2cc1OCCCN1CCOCC1,NF-kB SEAP reporter activity,RAW-Dual [1]; [4],0.252
same,NF-kB SEAP reporter activity,RAW-Dual [1]; [5],0.252
COc1cc2nccc(Oc3ccc(NC(=O)C4(C(=O)Nc5ccc(F)cc5)CC4)cc3)c2cc1OC (library stock concentration (final ~1000-fold dilution): 10 mM),NF-kB SEAP reporter activity,RAW-Dual [2]; agonist: LPS (TLR4) 0.1 ug/mL,0.511
same,NF-kB SEAP reporter activity,RAW-Dual [2]; [6],0.42
same,NF-kB SEAP reporter activity,RAW-Dual [2]; [7],0.302
same,NF-kB SEAP reporter activity,RAW-Dual [2]; [8],0.275
CN1CCN(C2CCN(C(=O)Nc3cc(Oc4ccc(NC(=O)C5(C(=O)Nc6ccc(F)cc6)CC5)c(F)c4)ccn3)CC2)CC1,NF-kB SEAP reporter activity,"RAW-Dual [1]; cytotoxicity flag (confluency mask): cytotoxic (confluency <70% of control), agonist: Imiquimod (TLR7) […]",2.76
same,NF-kB SEAP reporter activity,"RAW-Dual [1]; cytotoxicity flag (confluency mask): cytotoxic (confluency <70% of control), agonist: MPLA (TLR4) […]",2.32
COc1cc2nccc(Oc3ccc(NC(=O)C4(C(=O)Nc5ccc(F)cc5)CC4)cc3)c2cc1OC,NF-kB SEAP reporter activity,RAW-Dual [1]; [4],0.555
same,NF-kB SEAP reporter activity,RAW-Dual [1]; [5],0.59
COc1cc2c(Oc3ccc(NC(=O)C4(C(=O)Nc5ccc(F)cc5)CC4)cc3F)ccnc2cc1OCCCN1CCOCC1 (library stock concentration (final ~1000-fold dilution): 10 mM),NF-kB SEAP reporter activity,RAW-Dual [2]; agonist: LPS (TLR4) 0.1 ug/mL,0.266
same,NF-kB SEAP reporter activity,RAW-Dual [2]; [6],0.184
same,NF-kB SEAP reporter activity,RAW-Dual [2]; [7],0.0818
same,NF-kB SEAP reporter activity,RAW-Dual [2]; [8],0.137
CN1CCN(C2CCN(C(=O)Nc3cc(Oc4ccc(NC(=O)C5(C(=O)Nc6ccc(F)cc6)CC5)c(F)c4)ccn3)CC2)CC1 (library stock concentration (final ~1000-fold dilution): 10 mM),NF-kB SEAP reporter activity,RAW-Dual [3]; agonist: LPS (TLR4) 0.1 ug/mL,1.43
same,NF-kB SEAP reporter activity,RAW-Dual [3]; [6],0.896
same,NF-kB SEAP reporter activity,RAW-Dual [3]; [7],0.607
same,NF-kB SEAP reporter activity,RAW-Dual [3]; [8],0.664
CC(Nc1nc(NC(C)C(F)(F)F)nc(-c2cccc(Cl)n2)n1)C(F)(F)F (stereo not given) (library stock concentration (final ~1000-fold dilution): 10 mM),NF-kB SEAP reporter activity,RAW-Dual [2]; agonist: LPS (TLR4) 0.1 ug/mL,1.26
same,NF-kB SEAP reporter activity,RAW-Dual [2]; [6],1.18
same,NF-kB SEAP reporter activity,RAW-Dual [2]; [7],0.998
same,NF-kB SEAP reporter activity,RAW-Dual [2]; [8],1.09
CC(Nc1nc(NC(C)C(F)(F)F)nc(-c2cccc(Cl)n2)n1)C(F)(F)F (stereo not given),NF-kB SEAP reporter activity,RAW-Dual [1]; [4],1.04
same,NF-kB SEAP reporter activity,RAW-Dual [1]; [5],1.11
CC1CNc2c(cccc2S(=O)(=O)NC(CCCNC(=N)N)C(=O)N2CCC(C)CC2C(=O)O)C1.O (stereo not given) (library stock concentration (final ~1000-fold dilution): 10 mM),NF-kB SEAP reporter activity,RAW-Dual [2]; agonist: LPS (TLR4) 0.1 ug/mL,0.94
same,NF-kB SEAP reporter activity,RAW-Dual [2]; [6],1.05
same,NF-kB SEAP reporter activity,RAW-Dual [2]; [7],0.969
same,NF-kB SEAP reporter activity,RAW-Dual [2]; [8],0.87
CC1CNc2c(cccc2S(=O)(=O)NC(CCCNC(=N)N)C(=O)N2CCC(C)CC2C(=O)O)C1.O (stereo not given),NF-kB SEAP reporter activity,RAW-Dual [1]; [5],0.981
O=C(OC1OC2COC(=O)c3cc(O)c(O)c(O)c3-c3c(cc(O)c(O)c3O)C(=O)OC(C2O)C1O)c1cc(O)c(O)c(O)c1 (stereo not given),NF-kB SEAP reporter activity,RAW-Dual [1]; [4],0.783
same,NF-kB SEAP reporter activity,RAW-Dual [1]; [5],1.08
O=C(OC1OC2COC(=O)c3cc(O)c(O)c(O)c3-c3c(cc(O)c(O)c3O)C(=O)OC(C2O)C1O)c1cc(O)c(O)c(O)c1 (stereo not given) (library stock concentration (final ~1000-fold dilution): 10 mM),NF-kB SEAP reporter activity,RAW-Dual [2]; agonist: LPS (TLR4) 0.1 ug/mL,1.34
same,NF-kB SEAP reporter activity,RAW-Dual [2]; [6],0.874
same,NF-kB SEAP reporter activity,RAW-Dual [2]; [7],0.809
same,NF-kB SEAP reporter activity,RAW-Dual [2]; [8],0.393

# From the supplement of paper PMC10037445
